From PubChem BioAssay (NCATS) come the findings set out here.

Molecules are shown by their SMILES. Values joined by “and” are separate entries in the source; they are usually repeats but may differ in a detail not shown here. Equal entries are not always repeated. Results filed as inconclusive are left out. Active and inactive are the calls of the source. Unless noted, calls come from the whole dose curve; as a rule, active = well fitted curve in the direction sought with a large enough effect; inconclusive = small, poorly fitted or top-dose-only effect, or another doubt; inactive = no such curve, though single readings can be large; an effect the other way counts as inactive or inconclusive.

The nature of assay [1]: Cell Viability - LYMP1-002 - Assay at 16 hr (AID 948).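 Note: 0% = DMSO alone and full effect = 92 µM tetraoctylammonium bromide.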 Summed up: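 In this qHTS, lymphoblastoid LYMP1-002 cells (human) receive compounds for 16 hr at 37 C. Viability is taken from CellTiter-Glo ATP luminescence, and AC50 derives from standard Hill fits.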
Assay [2] can be described thus: MultiTox-Fluor Cytotoxicity Assay - LYMP1-002 - Dead Cells (AID 960).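 Note: 0% = DMSO and 100% = tetraoctylammonium bromide; nearly all actives have a fitted effect of over 60% in size.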 Summed up: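 Human lymphoblastoid LYMP1-002 cells, 2500/well, treated 16 h at 37 C; dead-cell protease cleavage of bis-AAF-R110 read by fluorescence (485/520); normalized to DMSO and 15 uM tetraoctylammonium bromide; AC50 from Hill fit.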
Assay [3] can be described thus: Cell Viability - LYMP2-009 (AID 968). Note: nearly all actives have a fitted effect of over 55% in size. Note: potency is the fitted concentration of half-maximal effect.
Assay [4] in a line: Cell Viability - LYMP2-002 (AID 977).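 Note: compound exposure lasted 24 h at 37 °C.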 Note: potency is the fitted concentration of half-maximal effect. Summed up:
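Cytotoxicity is scored as concentration-dependent loss of cellular ATP in a human lymphoblastoid line after 24 hr compound treatment at 37 C. AC50 is obtained by modelling concentration-response data with the Hill equation.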

Assay [5] in a line: Cell Viability - LYMP2-016 (AID 984). Note: nearly all actives have a fitted effect of over 55% in size. Note: potency is the fitted concentration of half-maximal effect. Summed up:
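Concentration-dependent ATP depletion measured in LYMP2-016 lymphoblastoid cells, 24 h, 37 C; luciferase-based luminescent detection; Hill-equation AC50.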

Assay [6] deals with Glucocorticoid receptor (Homo sapiens) (UniProt P04150). As to the kind of experiment: qHTS assay for small molecule agonists of glucocorticoid receptor signaling (AID 588532; active = well fitted curve in the direction sought with a large enough effect in the signal ratio, with a control signal flat; the % refers to the signal ratio;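 note: 100% = dexamethasone at 0.1 µM and 0% = DMSO only wells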). The conditions noted are these: HeLa MMTV-bla, beta-lactamase ratio, agonist, 18 h; stronger effect = higher value; percent of dexamethasone control, DMSO zero. Summed up:
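Using MMTV-bla HeLa cells in medium with 1% stripped FBS and 25 mM HEPES, compounds were titrated and incubated overnight-length (18 h). Beta-lactamase cleavage of CCF4 was quantified by dual-emission fluorescence.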
On the technique in general: qHTS replaces the single test concentration by a dilution series.

For assay [7], the target named is Retinoic acid receptor RXR-alpha (Homo sapiens) (UniProt P19793). As to the kind of experiment: qHTS assay for small molecule agonists of retinoid X receptor alpha signaling (AID 588544; calls by dose curve;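 note: 0% = DMSO basal wells and 100% = reference agonist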).
Chain of Retinoic acid receptor RXR-alpha (Homo sapiens) (P19793 whole entry, looked up): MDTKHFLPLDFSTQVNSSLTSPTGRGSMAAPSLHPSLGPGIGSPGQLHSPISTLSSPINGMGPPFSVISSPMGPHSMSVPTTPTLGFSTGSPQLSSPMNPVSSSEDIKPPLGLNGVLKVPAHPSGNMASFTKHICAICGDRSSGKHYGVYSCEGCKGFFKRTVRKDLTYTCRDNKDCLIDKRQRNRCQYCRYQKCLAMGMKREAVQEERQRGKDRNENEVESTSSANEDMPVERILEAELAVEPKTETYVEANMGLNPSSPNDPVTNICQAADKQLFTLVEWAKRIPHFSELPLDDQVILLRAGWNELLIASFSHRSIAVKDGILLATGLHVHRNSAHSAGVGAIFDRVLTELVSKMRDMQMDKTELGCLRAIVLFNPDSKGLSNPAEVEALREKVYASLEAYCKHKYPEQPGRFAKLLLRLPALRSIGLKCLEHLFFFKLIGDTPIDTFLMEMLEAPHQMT
For assay [8], the target named is Thyroid hormone receptor beta (Homo sapiens) (UniProt P10828). As to the kind of experiment: qHTS assay for small molecule agonists of thyroid hormone receptor beta signaling (AID 588545; calls by dose curve). Summed up:
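Cells (2500/well) were seeded, incubated 4 hrs at 37 C, dosed with a compound series, incubated 18 hrs, loaded with CCF4 dye for 2 hrs at RT, then read for fluorescence. Data were scaled between DMSO (0%) and 10 nM T3 (100%).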

The target of assay [9] is Retinoic acid receptor RXR-alpha (Homo sapiens) (UniProt P19793). As to the kind of experiment: qHTS assay for small molecule antagonists of retinoid X receptor alpha signaling (AID 588546; active = well fitted inhibition curve with a large enough effect in the signal ratio, with a control signal flat, not every such curve was filed as active; the % refers to the signal ratio;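 note: cells stimulated with 9-cis-retinoic acid as agonist; % is set by controls: 0 for no effect and ±100 for the full control effect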). Conditions: HEK293T RXRa-UAS-bla, beta-lactamase ratio, antagonist mode. Summed up:
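Beta-lactamase reporter inhibition, read as CCF4 fluorescence ratio (ex 405, em 460/530 nm) after 2 h at RT. HEK293T UAS-bla cells, 2500/well, were stimulated with 9-cis-RA at 500 or 100 nM final alongside test compound for 18 h at 37 C.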

The target in assay [10] is Thyroid hormone receptor beta (Homo sapiens) (UniProt P10828). As to the kind of experiment: qHTS assay for small molecule antagonists of thyroid hormone receptor beta signaling (AID 588547; active = well fitted inhibition curve with a large enough effect in the signal ratio, with a control signal flat, not every such curve was filed as active; the % refers to the signal ratio;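 note: cells stimulated with 0.4 nM T3 agonist during compound exposure; series mostly up to about 77 µM; % is set by controls: 0 for no effect and ±100 for the full control effect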). Conditions: TR-UAS-bla HEK293, beta-lactamase ratio, antagonist mode, 18 h. Summed up:
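Inhibition of T3-driven (0.4nM final) beta-lactamase reporter activity was measured over 0.59 nM to 92 uM compound after 18 h at 37 C. The cells were GripTite HEK293 TR-UAS-bla in charcoal/dextran-stripped serum, with CCF4 ratio read-out and IC50 from Hill fits.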

The nature of assay [11]: qHTS assay for small molecule agonists of the antioxidant response element (ARE) signaling pathway (AID 651741; active = well fitted activation curve with a large enough effect in the signal ratio; the % refers to the signal ratio; note: potency is the fitted concentration of half-maximal effect; for activation: % of control where 0% means no effect). Summed up: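 Quantitative HTS in HepG2 cells stably expressing an ARE-beta-lactamase reporter; 16 h compound exposure at 37 C, followed by 2 h room-temperature incubation with LiveBLAzer B/G FRET substrate and fluorescence measurement.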
Assay [12] can be described thus: qHTS assay for small molecule activators of the nuclear factor-kappa B (NF-kB) signaling pathway (AID 651749; active = well fitted activation curve with a large enough effect in the signal ratio; the % refers to the signal ratio; note: series mostly up to about 77 µM; % of control where 0% means no effect). Conditions: NF-kB-bla ME-180 cells, beta-lactamase FRET ratio, 16 h; stronger effect = higher value. Summed up:
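Readout: beta-lactamase reporter driven by an NF-kB response element, detected fluorescently as loss of FRET. Cells were the ME-180 line, treated 16 hr at 37C with pin-transferred compound.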

The nature of assay [13]: qHTS assay for small molecule disruptors of the mitochondrial membrane potential - 5 hr assay (AID 651755; calls by dose curve; note: % is set by controls: 0 for no effect and ±100 for the full control effect; nearly all actives have a fitted effect of over 40% in size). Summed up:
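HepG2, 2,000 cells/well, overnight attach; cpd or DMSO 5 hr, 37C/5% CO2; Mito-MPS 30 min 37C; fluor 490/535 + 540/590 nm.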

Assay [14] can be described thus: qHTS assay for environmental chemicals that activate the Aryl hydrocarbon Receptor (AhR) signaling pathway (AID 651777). Note: % of control where 0% means no effect; nearly all actives have a fitted effect of over 15% in size. The conditions noted are these: 1A2-DRE human hepatoma cells, luciferase, 24 h; activation: stronger effect = higher value. Summed up: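 AhR activation is scored as a rise in luciferase from a stable DRE–CYP1A2 promoter construct in human hepatoma cells. Treatment lasts 24 hr at 37 C; detection uses One-Glo after 30 min at room temperature.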

For assay [15], the target named is Nuclear receptor ROR-gamma (Homo sapiens) (UniProt P51449). As to the kind of experiment: qHTS assay for small molecule antagonists of the retinoid-related orphan receptor gamma (ROR-gamma) signaling pathway (AID 651802).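 Note: luciferase reporter luminescence driven by ROR response element; series mostly up to about 92 µM; % is set by controls: 0 for no effect and ±100 for the full control effect; nearly all actives have a fitted effect of over 60% in size.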 Summed up:
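CHO cells with TET-inducible ROR-gamma and RORE-luciferase reporter, dosed then doxycycline-induced. After 16 h at 37C, One-Glo luminescence read; decreased signal indicates antagonism.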

A short description of assay [16]: qHTS assay for cell viability of HEK293 cells (AID 743288). Note: % is set by controls: 0 for no effect and ±100 for the full control effect; nearly all actives have a fitted effect of over 50% in size. Conditions: ATP luminescence (CellTiter-Glo), 18 h, stronger effect = lower value. Summed up: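 Luminescent ATP quantitation served as the viability read-out. Cells (parental HEK293, 2,000/well) received compounds after at least 5 h at 37 C and were exposed for 18 h before a 30 min room-temperature reagent step.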

The nature of assay [17]: Cell Viability - LYMP2-017 (AID 972). Note: nearly all actives have a fitted effect of over 55% in size. Note: potency is the fitted concentration of half-maximal effect. Summed up: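 LYMP2-017 human lymphoblastoid cells (2500/well) settled 5 hr at 37 C, then exposed to compound 24 hr at 37 C in complete medium. Viability taken as intracellular ATP by CellTiter-Glo luminescence after 30 min at RT; AC50 from Hill fits.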
Assay [18] is described as follows: qHTS assay for small molecule antagonists of peroxisome proliferator-activated receptor delta signaling (AID 588535).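 Note: cells co-treated with a PPAR-delta agonist as stimulator during compound exposure.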 Conditions: HEK293T PPARd-UAS-bla, beta-lactamase FRET ratio, 18 h; 460 nm channel. Summed up:
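HEK293T PPAR-delta-UAS-bla cells, 4000/well, 2% charcoal/dextran FBS; 5 h 37 C; cpd titration; 18 h 37 C; CCF4 2 h RT; FI 460/530 nm; Hill fit → IC50, efficacy.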

For assay [19], the target named is Vitamin D3 receptor (Homo sapiens) (UniProt P11473). As to the kind of experiment: qHTS assay for small molecule agonists of vitamin D receptor signaling (AID 588543; calls by dose curve;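 note: 0% = DMSO basal and 100% = reference agonist control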). Summed up: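 Measured: β-lactamase reporter activity (CCF4, 405 nm excitation, 460/530 nm emission) in HEK293T VDR-UAS-bla cells after 16 h compound exposure at 37 °C. Normalization against 50 nM 1α,25-dihydroxyvitamin D3 and DMSO; Hill-fit EC50.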
Chain of Vitamin D3 receptor (Homo sapiens) (P11473 whole entry, looked up): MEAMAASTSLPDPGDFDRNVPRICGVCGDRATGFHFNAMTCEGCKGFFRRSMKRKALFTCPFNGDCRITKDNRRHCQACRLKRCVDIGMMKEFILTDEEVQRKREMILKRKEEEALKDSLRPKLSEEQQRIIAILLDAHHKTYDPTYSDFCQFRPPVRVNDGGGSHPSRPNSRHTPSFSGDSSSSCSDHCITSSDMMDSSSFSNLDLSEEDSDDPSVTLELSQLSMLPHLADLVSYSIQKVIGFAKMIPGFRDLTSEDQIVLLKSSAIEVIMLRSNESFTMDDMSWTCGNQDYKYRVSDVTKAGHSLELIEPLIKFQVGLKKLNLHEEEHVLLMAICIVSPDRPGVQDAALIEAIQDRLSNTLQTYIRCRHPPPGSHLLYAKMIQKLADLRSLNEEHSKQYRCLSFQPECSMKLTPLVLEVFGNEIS

Chain of Thyroid hormone receptor beta (Homo sapiens) (P10828 whole entry, looked up): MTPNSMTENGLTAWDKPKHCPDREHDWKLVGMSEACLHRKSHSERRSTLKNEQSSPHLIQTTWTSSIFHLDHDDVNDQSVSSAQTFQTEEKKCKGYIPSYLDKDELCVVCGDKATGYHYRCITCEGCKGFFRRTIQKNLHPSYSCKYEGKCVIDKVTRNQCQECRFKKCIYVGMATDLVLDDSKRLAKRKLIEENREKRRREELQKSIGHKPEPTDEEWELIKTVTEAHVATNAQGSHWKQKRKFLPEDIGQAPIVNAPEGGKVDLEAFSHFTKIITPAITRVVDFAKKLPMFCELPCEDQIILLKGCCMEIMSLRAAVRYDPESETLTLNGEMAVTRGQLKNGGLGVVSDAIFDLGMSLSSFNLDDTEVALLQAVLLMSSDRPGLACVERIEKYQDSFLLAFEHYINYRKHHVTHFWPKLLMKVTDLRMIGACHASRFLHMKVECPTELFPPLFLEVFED
Chain of Glucocorticoid receptor (Homo sapiens) (P04150 whole entry, looked up): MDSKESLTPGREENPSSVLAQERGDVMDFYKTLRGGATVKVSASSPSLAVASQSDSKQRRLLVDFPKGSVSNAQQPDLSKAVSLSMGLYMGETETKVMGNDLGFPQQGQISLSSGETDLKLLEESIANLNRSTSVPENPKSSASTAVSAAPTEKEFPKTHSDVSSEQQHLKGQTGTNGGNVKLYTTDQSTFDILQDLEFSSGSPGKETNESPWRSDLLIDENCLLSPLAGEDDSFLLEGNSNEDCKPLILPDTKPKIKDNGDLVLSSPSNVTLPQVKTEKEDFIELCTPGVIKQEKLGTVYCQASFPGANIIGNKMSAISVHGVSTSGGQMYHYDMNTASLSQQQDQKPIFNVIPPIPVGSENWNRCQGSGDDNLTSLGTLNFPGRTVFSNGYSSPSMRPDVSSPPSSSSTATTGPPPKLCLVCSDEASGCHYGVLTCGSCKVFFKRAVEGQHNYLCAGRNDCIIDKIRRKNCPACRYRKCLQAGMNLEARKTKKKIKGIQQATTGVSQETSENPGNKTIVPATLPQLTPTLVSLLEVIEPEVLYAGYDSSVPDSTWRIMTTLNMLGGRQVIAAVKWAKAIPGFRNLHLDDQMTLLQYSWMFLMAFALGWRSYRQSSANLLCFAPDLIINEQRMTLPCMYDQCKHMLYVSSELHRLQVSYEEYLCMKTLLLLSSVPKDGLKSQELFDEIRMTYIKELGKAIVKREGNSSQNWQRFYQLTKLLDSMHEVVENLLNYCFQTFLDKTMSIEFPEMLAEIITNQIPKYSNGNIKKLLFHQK
Chain of Nuclear receptor ROR-gamma (Homo sapiens) (P51449 whole entry, looked up): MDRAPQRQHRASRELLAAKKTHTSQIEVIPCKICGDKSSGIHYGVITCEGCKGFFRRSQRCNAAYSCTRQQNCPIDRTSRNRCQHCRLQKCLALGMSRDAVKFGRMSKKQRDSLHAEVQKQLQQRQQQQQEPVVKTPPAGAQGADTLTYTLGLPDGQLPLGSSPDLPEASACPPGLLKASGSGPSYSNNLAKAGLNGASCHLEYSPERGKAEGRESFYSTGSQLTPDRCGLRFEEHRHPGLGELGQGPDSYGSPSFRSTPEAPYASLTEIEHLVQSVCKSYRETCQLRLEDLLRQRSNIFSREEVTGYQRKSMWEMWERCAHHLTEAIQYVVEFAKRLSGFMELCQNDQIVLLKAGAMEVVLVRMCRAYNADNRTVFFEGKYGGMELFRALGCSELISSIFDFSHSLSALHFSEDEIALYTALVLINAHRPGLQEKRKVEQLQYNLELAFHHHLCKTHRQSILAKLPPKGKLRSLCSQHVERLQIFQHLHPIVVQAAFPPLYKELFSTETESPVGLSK

Turning to `ClP(Cl)(Cl)(Cl)Cl`, the result in assay [1] and in assay [7] was inactive. The Potency entry in [2], in [3], in [4], in assay [5], in assay [8] and in [11] was “inactive” each time. Moreover, the Potency result in [13] and in assay [15] was “inactive” throughout. Moreover, the activation is -4.5% (inactive) in assay [6], -0.207% (inactive) in assay [12] and -0.379% (inactive) in [14]. Moreover, the max response in assay [9] was -15.7% (inactive); in assay [16], -14.3% (inactive). In assay [10], the activity change % (negative = inhibition) is -5.32% (inactive).
With `CC12CC1(C)C(=O)N(c1cc(Cl)cc(Cl)c1)C2=O` (stereo not given), the outcome in assay [1], in [19] and in assay [7] was inactive. The Potency result in [3], in [17], in [5] and in assay [8] was “inactive” in each case. The activation in assay [6] was -1.15% (inactive) and -3.35% (inactive); in assay [12] it was -0.629% (inactive) and -1.26% (inactive); in assay [14], -0.0704% (inactive) and 1.05% (inactive). The max response in assay [18] was -1.5% and 19.3%; in assay [9], -13.5% (inactive); in assay [16] it was 5.03% (inactive) and -17.6% (inactive). In addition, the activity change % (negative = inhibition) in assay [10] was 4.26% (inactive) and 9.02% (inactive).
With `CCN(CC)CCO`, the outcome in assay [1] was inactive. For the same compound, the Potency entry in assay [2], in assay [3], in [17], in assay [4], in assay [5] and in [8] was “inactive” each time. The Potency entry in assay [13] and in assay [15] was “inactive” throughout. The activation in assay [6] is 6.4% (inactive); in assay [12] it was -0.22% (inactive); in assay [14], 3.62% (inactive). Also, the max response in [18] was 24%; in [16], -8.96% (inactive). Moreover, in assay [10], the activity change % (negative = inhibition) was -7.98% (inactive).
`CN1CSC(=S)N(C)C1`: the Potency result in assay [2] and in assay [13] was “inactive” throughout. Also, the Potency in assay [3] was 31.6 µM (active); in assay [17], 25.1 µM (active); in [4] it was 31.6 µM (active); in assay [5] it was 39.8 µM (active); in [11] it was 42.2 µM (active) and 27.3 µM (active). Besides, the activation in assay [6] is 6.16% (inactive); in assay [12] it was -0.197% (inactive) and -1.34% (inactive). For the same compound, in assay [19], the compound was classed as inactive. Moreover, the max response in assay [9] is -34.7% (inactive); in assay [16] it was -15.3% (inactive).
Turning to `CC1CC(=O)O1` (stereo not given), the compound was classed as inactive in assay [1] and in [19]. Also, the Potency entry in assay [2], in assay [3], in assay [17], in assay [5], in assay [8] and in assay [11] was “inactive” throughout. For the same compound, the Potency entry in assay [13] and in [15] was “inactive” in each case. The activation is 4.16% (inactive) in [6] and 0.52% (inactive) in [14]. The results for the max response in assay [18], in assay [9] and in assay [16] were 2.28%, 4.5% (inactive) and -7.61% (inactive), respectively.
On to `C=CCO`, for which the Potency entry in assay [3], in assay [17], in assay [5], in [11] and in [13] was “inactive” throughout. The activation in assay [6] is 3.6% (inactive); in [12] it was 0.305% (inactive). Besides, the max response in [18] is 11.9%; in assay [9], 7.67% (inactive). For the same compound, the outcome in [7] was inactive.
As for `CCN(CC)N=O`, the Potency result in [3], in assay [17], in [4], in [5], in assay [13] and in assay [15] was “inactive” throughout. Moreover, in [7], the call was inactive. The max response in assay [9] was 1.08% (inactive); in assay [16], 1.5% (inactive). In addition, the results for the activation in assay [12] and in assay [14] were 0.914% (inactive) and -0.0915% (inactive), respectively.
Turning to `CN(C)N=O`, the call in [1], in assay [19] and in [7] was inactive. Besides, the Potency result in [17], in assay [4], in [8], in [11], in assay [13] and in assay [15] was “inactive” in each case. The activation in assay [6] was -2.94% (inactive); in assay [12], -0.838% (inactive); in [14], 0.336% (inactive). The values for the max response in assay [9] and in [16] were -0.776% (inactive) and -0.309% (inactive), respectively. For the same compound, the activity change % (negative = inhibition) in [10] was 11.5% (inactive).
Consider `N#CCCC#N`, for which the result in [1], in [19] and in assay [7] was inactive. The Potency entry in assay [3], in assay [17], in assay [4], in assay [5], in assay [8] and in assay [11] was “inactive” each time. The Potency entry in assay [15] was “inactive”. The max response in assay [18] is 18.6%; in assay [9], 23.2% (inactive); in assay [16], -2.73% (inactive). Further, the activity change % (negative = inhibition) in [10] is 5.23% (inactive). In addition, the activation in [12] is 0.61% (inactive); in [14], 0.758% (inactive).
Regarding `CN(C)c1ccccc1`, the compound was called inactive in assay [1], in assay [19] and in [7]. Moreover, the Potency entry in assay [2], in assay [4], in [5], in [11] and in assay [13] was “inactive” each time. For the same compound, the activation in [6] is -11% (inactive). Moreover, the max response is 5.23% (inactive) in assay [9] and 0.461% (inactive) in assay [16].
